JMJD2A Tudor = qHTS Assay for Inhibitors of JMJD2A-Tudor Domain; AlphaScreen JMJD2A-Tudor / H3K4me3 peptide binding; Potency, µM (top dose mostly 114 µM), actives largely listed as inhibitors; 390,000 compounds, 4.4% hits; Lysine-specific demethylase 4A (Homo sapiens), O75164; AID 504339, 2011; note: nearly all actives have a fitted effect of over 50% in size
VDR inhibitor = Inhibitors of the vitamin D receptor (VDR): qHTS; Potency, µM, most hits filed as inhibitors; Vitamin D3 receptor (Homo sapiens), P11473; AID 504847, 2011; VDR-SRC2-3 peptide fluorescence polarization, 2 h; 400,000 compounds, 0.93% hits
Target sequence (P11473 whole entry, looked up): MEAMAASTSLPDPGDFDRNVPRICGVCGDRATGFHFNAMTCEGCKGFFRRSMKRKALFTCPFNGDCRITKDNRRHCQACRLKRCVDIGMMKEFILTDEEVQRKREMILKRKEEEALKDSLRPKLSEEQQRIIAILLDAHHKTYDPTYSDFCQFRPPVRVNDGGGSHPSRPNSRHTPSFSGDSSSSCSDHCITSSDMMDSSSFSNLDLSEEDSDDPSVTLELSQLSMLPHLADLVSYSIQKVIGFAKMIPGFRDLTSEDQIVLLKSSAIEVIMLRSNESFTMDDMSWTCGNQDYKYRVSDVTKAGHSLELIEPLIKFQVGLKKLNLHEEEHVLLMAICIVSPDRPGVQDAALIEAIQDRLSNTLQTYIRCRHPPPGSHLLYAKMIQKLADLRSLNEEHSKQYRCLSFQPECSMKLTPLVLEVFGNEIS
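Fluorescence polarization assay measuring small-molecule disruption of VDR binding to the coregulator peptide SRC2-3. Compounds were pin-transferred (23 nl) into the reagent mix and incubated 2 h at room temperature before reading.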
HP1b chromo inh = HTS for Inhibitors of HP1-beta Chromodomain Interactions with Methylated Histone Tails; AID 540317, 2011; Chromobox protein homolog 1 (Homo sapiens), P83916; Potency, µM (top dose mostly 114 µM), most hits filed as inhibitors; AlphaScreen HP1-beta / biotin-H3K9me3 peptide binding; 390,000 compounds, 0.56% hits; note: nearly all actives have a fitted effect of over 70% in size
Target sequence (P83916 whole entry, looked up): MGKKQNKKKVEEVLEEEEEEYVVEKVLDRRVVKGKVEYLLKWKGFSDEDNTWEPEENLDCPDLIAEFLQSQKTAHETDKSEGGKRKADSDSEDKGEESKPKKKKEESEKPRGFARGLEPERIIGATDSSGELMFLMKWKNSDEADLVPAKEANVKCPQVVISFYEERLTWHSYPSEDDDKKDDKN
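Compound inhibition of the preformed complex between 50 nM HP1-beta and 50 nM biotinylated H3K9me3 peptide was read by AlphaScreen. Buffer was PBS pH 7.4 with 0.01% Tween-20. Incubations ran 30 min at room temperature, with 10 ug/mL donor/acceptor beads.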
PLK1 PBD inh = qHTS for Inhibitors of PLK1-PDB (polo-like kinase 1 - polo-box domain): Primary Screen | Plk1 PBD binding of FITC phosphopeptide, fluorescence polarization | Serine/threonine-protein kinase PLK1 (Homo sapiens), P53350 | 360,000 compounds, 2.8% hits | Potency, µM, actives largely listed as inhibitors; note: series mostly up to about 57 µM; nearly all actives have a fitted effect of over 65% in size
L3MBTL1 block = qHTS Assay for the Inhibitors of L3MBTL1; Lethal(3)malignant brain tumor-like protein 1 (Homo sapiens), Q9Y468; AlphaScreen L3MBTL1–H3K9me1 peptide binding; Potency, µM (top dose mostly 57.1 µM), usual class: inhibitors; 230,000 compounds, 0.66% hits; note: nearly all actives have a fitted effect of over 60% in size
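L3MBTL1 (50 nM) pre-complexed 30 min with biotinylated H3(1-15)K9me1 peptide (75 nM), then compounds added for 30 min at room temperature; AlphaScreen streptavidin donor/nickel chelate acceptor beads (10 ug/mL final) read after 30 min dark incubation.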
BAZ2B inh = qHTS Assay for Inhibitors of BAZ2B; 360,000 compounds, 4.4% hits; Potency, µM (top dose mostly 114 µM), actives largely listed as inhibitors; Bromodomain adjacent to zinc finger domain protein 2B (Homo sapiens), Q9UIF8; AlphaScreen BAZ2B-H3K14Ac peptide displacement; AID 504333, 2011; note: nearly all actives have a fitted effect of over 60% in size
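AlphaScreen displacement: compounds (up to 110uM) incubated 30 min at room temperature with a preformed 50 nM BAZ2B/50 nM biotinylated H3K14Ac peptide complex in PBS pH 7.4 with Tween-20. Donor and acceptor beads at 10 ug/mL final added, 20 min light-protected before reading.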
Large screens that a line does not name were inactive. Most compounds without a hit are left out; they make up all but 6.9% or so of the library. Calls come from the whole dose curve; as a rule, active = well fitted curve in the direction sought with a large enough effect; inconclusive = small, poorly fitted or top-dose-only effect, or another doubt; inactive = no such curve, though single readings can be large; an effect the other way counts as inactive or inconclusive.

Nc1ccc2c3c(cccc13)-c1ccccc1-2	PLK1 PBD inh 9.47µM (no result: L3MBTL1 block, BAZ2B inh)
c1ccc2c(c1)c1cccc3ccc4cccc2c4c31	none
CC(C)CN1CCC2(CC1)CCN(S(C)(=O)=O)CC2	none (no result: JMJD2A Tudor, HP1b chromo inh, PLK1 PBD inh, L3MBTL1 block, BAZ2B inh)
COC1=CC(=O)O[C@H](/C=C/c2ccc3c(c2)OCO3)C1	none (no result: JMJD2A Tudor, HP1b chromo inh, PLK1 PBD inh, L3MBTL1 block, BAZ2B inh)
CC(C)NC(=O)N1CC[C@@]2(CCCNC2)C1	none (no result: JMJD2A Tudor, HP1b chromo inh, PLK1 PBD inh, L3MBTL1 block, BAZ2B inh)
O=C1C=CC(=O)C(Cl)=C1	VDR inhibitor 25.1µM (no result: JMJD2A Tudor, HP1b chromo inh, PLK1 PBD inh, L3MBTL1 block, BAZ2B inh)
CCC(C)N1CCN(C(=O)COc2ccc3ccccc3c2)CC1 (configuration not stated)	JMJD2A Tudor 2.82µM, HP1b chromo inh 50.1µM, BAZ2B inh 17.8µM (no result: L3MBTL1 block)
COc1ccc(N2C(=O)NC(=O)/C(=C/c3cccc(OC(=O)c4cccs4)c3)C2=O)cc1Cl	VDR inhibitor inconclusive, PLK1 PBD inh 18.9µM, BAZ2B inh 79.4µM
CCCC(=O)OC(C(Cl)(Cl)Cl)P(=O)(OC)OC (configuration not stated)	none (no result: JMJD2A Tudor, HP1b chromo inh, PLK1 PBD inh, L3MBTL1 block, BAZ2B inh)
O=C1CC(=O)N(c2ccccc2)C(=O)N1	none (no result: L3MBTL1 block, BAZ2B inh)
O=C(CN1C(=O)CN=C(c2ccccc2)c2ccccc21)NCc1ccco1	L3MBTL1 block 20µM, BAZ2B inh inconclusive
Cc1ccc(N2C(=O)NC(=O)/C(=C/c3ccc(OC(=O)c4cccs4)cc3)C2=O)cc1	JMJD2A Tudor 89.1µM, VDR inhibitor inconclusive, PLK1 PBD inh 9.47µM
CCCCC[C@@H](/C=C/C=C\C/C=C\C/C=C\CCCC(=O)O)OO	none (no result: JMJD2A Tudor, HP1b chromo inh, PLK1 PBD inh, L3MBTL1 block, BAZ2B inh)
Cc1ccc(NC(=O)CSc2nc(-c3ccco3)cc(C(F)(F)F)n2)c(C)c1	none (no result: PLK1 PBD inh, L3MBTL1 block)
CCN(CC)C(=O)Cn1cc(/C=C2\C(=O)NC(=O)N(c3ccccc3F)C2=O)c2ccccc21	VDR inhibitor 79.4µM, PLK1 PBD inh 4.74µM (no result: L3MBTL1 block)
[Cl-].[Cl-].[Hg+2]	VDR inhibitor 2.51µM (no result: JMJD2A Tudor, HP1b chromo inh, PLK1 PBD inh, L3MBTL1 block, BAZ2B inh)
CC1=C2CC3C(CC=C4C[C@@H](O)CC[C@@]43C)[C@@H]2CC[C@]12O[C@@H]1C[C@H](C)CN[C@H]1[C@H]2C (some centres not stated)	none (no result: JMJD2A Tudor, HP1b chromo inh, PLK1 PBD inh, L3MBTL1 block, BAZ2B inh)
O=C(O)c1ccc[nH]c1=S	JMJD2A Tudor 0.891µM, PLK1 PBD inh inconclusive, BAZ2B inh 39.8µM
Cn1c(=O)n(CC(=O)N2CCC3(CC2)OCCO3)c(=O)c2ccccc21	none
Cc1ccc(C=C2C(Cl)=C(Cl)C(Cl)=C2Cl)cc1	JMJD2A Tudor 14.1µM, VDR inhibitor inconclusive, HP1b chromo inh 15.8µM, PLK1 PBD inh 11.9µM, L3MBTL1 block 3.16µM, BAZ2B inh 20µM
Cc1ccc(-c2csc(NC(CO)c3nc4ccccc4n3CCOCCO)n2)cc1 (configuration not stated)	JMJD2A Tudor inconclusive, PLK1 PBD inh 21.2µM (no result: L3MBTL1 block, BAZ2B inh)
CCc1ccc(CN2CCN(C(=O)Cc3ccccc3)CC2)cc1	JMJD2A Tudor 20µM, HP1b chromo inh 28.2µM, BAZ2B inh 25.1µM
N[C@@]1(C(=O)O)CC[C@@H](C(=O)O)C1	JMJD2A Tudor 50.1µM
CN1CCN(C(=O)COc2ccc(Oc3ccccc3)cc2)CC1	VDR inhibitor inconclusive, L3MBTL1 block inconclusive
COc1cc(/C=C2\C(=O)NC(=O)N(c3ccccc3)C2=O)cc(OC)c1O	PLK1 PBD inh inconclusive, BAZ2B inh inconclusive (no result: L3MBTL1 block)
COc1ccc2c(c1)c(C(=O)O)c(C)n2CC(C)C	none (no result: L3MBTL1 block)
O=c1cc(-c2ccc(O)c(O)c2)oc2c(C3O[C@H](CO)[C@@H](O)[C@H](O)[C@H]3O)c(O)cc(O)c12 (some centres not stated)	JMJD2A Tudor inconclusive, L3MBTL1 block 10µM, BAZ2B inh inconclusive
CC(C)C[C@H]1CN([C@@H](CC(C)C)CN2CCCC2CN2C(=S)NC[C@@H]2Cc2ccc(O)cc2)C(=S)N1CC1CCCCCC1 (some centres not stated)	JMJD2A Tudor inconclusive (no result: L3MBTL1 block, BAZ2B inh)
CCc1ccc(CN2CCN(Cc3cc(Br)ccc3O)CC2)cc1	JMJD2A Tudor 22.4µM, HP1b chromo inh 25.1µM, BAZ2B inh 44.7µM (no result: L3MBTL1 block)
Cc1nc2c(=O)n(C)c(=O)nc-2n(C)n1	VDR inhibitor inconclusive, L3MBTL1 block 0.112µM
COc1cc2c(cc1OC)-c1c(OC)c(OC)c(C=O)c3c1[C@H](C2)N(C)CC3	VDR inhibitor 8.91µM (no result: JMJD2A Tudor, HP1b chromo inh, PLK1 PBD inh, L3MBTL1 block, BAZ2B inh)
COC(=O)C12CC3=CCC4C(=O)N(c5ccccc5)C(=O)C4C3Cc3ccccc3[C@@H]1CNC2=O (some centres not stated)	none (no result: JMJD2A Tudor, HP1b chromo inh, PLK1 PBD inh, L3MBTL1 block, BAZ2B inh)
O=C(O)Cn1cc(/C=C2\C(=O)NC(=O)N(c3ccc(Cl)cc3)C2=O)c2ccccc21	VDR inhibitor inconclusive, PLK1 PBD inh 15µM, BAZ2B inh inconclusive (no result: L3MBTL1 block)
